Growth data for 37 molecules are collected here from PubChem BioAssay (NCI).

This is part of a sample that, as a whole, favours compounds with a hit. Of some 83,000 tested, about 20% had one in any assay.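 A percent growth of 40 corresponds to 60% growth inhibition; 0 means no net growth; -100 means all cells died. Active threshold: below 10.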 Values without a mark were called inactive. The source made the active and inactive calls.

The assay concerns A549/ATCC NSCLC. As to the kind of experiment: NCI-60 one-dose screen, 48 h (100 = growth as untreated, 0 = no growth, -100 = all killed). The conditions noted are these: 10 µM unless noted.
On to `O=C(Nc1cccc2ccccc12)c1cc2ccccc2cc1O`, for which the growth is 11.3%.

Regarding `COc1cc2c(O)n(CCCN3CCOCC3)c3c4cnc5cccc(c(=O)c3c2cc1OC)c54`, the growth was 30.1%.

Regarding `C#CCNC(=O)CC[C@@H](C)[C@H]1CC[C@H]2[C@@H]3CC[C@@H]4CC(=O)CC[C@]4(C)[C@H]3CC[C@]12C`, the growth is 6.94% [100 µM] (active).

For the molecule `COc1ccc(NC(=O)Nc2ccc(-c3cccnc3)cc2N2CCC(CO)CC2)cc1`, the growth is 41%.

As for `CC1(C(=O)O)CCC(N)(C(=O)O)C1(C)C` (configuration not stated), the growth is 110%.

For the molecule `COc1ncc(-c2ccc3nccc(C#CCCCCC(=O)NO)c3c2)cc1NS(=O)(=O)c1ccc(F)cc1F`, the growth was -12.7% (active).

For the molecule `O=C(O)CC1CCCCC1c1ccccc1` (configuration not stated), the growth was 106%.

Turning to `CC(C)=CC/C=C(/C)[C@H]1CC[C@]2(C)[C@@H]1CC[C@@H]1[C@@]3(C)CCC(=O)NC(C)(C)[C@@H]3CC[C@]12C`, the growth was 15.3% [100 µM].

As to `Cc1nc(Cl)c2c(n1)N(C)c1ccc(Cl)cc1C(C)C2` (configuration not stated), the growth was 84.6%.

In the case of `Cc1ccc(N)c(O)c1`, the growth is 85.4%.

On to `Nc1ccc(Cl)c([N+](=O)[O-])c1`, for which the growth was 97.7%.

Regarding `O=[N+]([O-])c1cccc(N=NNc2cccc([N+](=O)[O-])c2)c1`, the growth is 86.7%.

As for `C=C(C)[C@@H]1CC[C@]2(C)[C@H](CC[C@@H]3[C@@H]([C@@](C)(O)CCC=C(C)C)CC[C@]32C)[C@@]1(C)CCC(=O)N1CCN(C)CC1`, the growth was 0.566% [100 µM] (active).

On to `Cn1cc(-c2noc(C(=O)c3cn(C)c4ncc(Br)cc34)n2)c2ccccc21`, for which the growth was 99.3%.

For `COc1cc(NCc2ccccc2O)c2ncccc2c1`, the growth was 110%.

Take `Cc1ccc(C2=C/C(=C/c3ccc(Br)cc3)C(=O)N2CCc2ccc(S(N)(=O)=O)cc2)cc1`: the growth was 96%.

On to `Nc1nc(Nc2ccccc2)c2ncn(Cc3ccc4c(c3)OCO4)c2n1`, for which the growth was 42%.

In the case of `O=C(CCCSc1nc(-c2ccccc2)cc(-c2ccccc2)n1)NO`, the growth was -1.91% (active).

`FC(F)(F)c1ccc2c(c1)Sc1ccccc1N2`: the growth was 95.4%.

Consider `O=C1NC(=O)C(Cc2ccccc2)(Cc2ccccc2)N1`, for which the growth is 102%.

For the molecule `C=C(C)[C@@H]1CC[C@]2(C(=O)N3CCN(C)CC3)CC[C@]3(C)[C@H](CC[C@@H]4[C@@]5(C)C/C(=C/c6ccncc6)[C@H](O)C(C)(C)[C@@H]5CC[C@]43C)[C@@H]12`, the growth was 16.2% [100 µM].

As to `C[C@@H](NC(=O)[C@@H](CC(=O)N1CCC(N2CCCCC2)CC1)N1C(=O)[C@@H](N2C(=O)OC[C@@H]2c2ccccc2)[C@H]1/C=C/c1cccc(Cl)c1)c1ccccc1`, the growth was 63.9%.

For `N#C/C(=C(/O)CCCO)c1nc2ccccc2c(=O)[nH]1`, the growth is 95.3%.

On to `Cn1cc(-c2nnc(-c3cn(C)c4ncc(Br)cc34)s2)c2cc(Br)ccc21`, for which the growth was 94.4%.

In the case of `CC1(C)CC[C@]2(C(=O)OC(=O)[C@]34CCC(C)(C)C[C@@H]3C3=CC[C@@H]5[C@@]6(C)CCC(=O)C(C)(C)[C@@H]6CC[C@@]5(C)[C@]3(C)CC4)CC[C@]3(C)C(=CC[C@@H]4[C@@]5(C)CCC(=O)C(C)(C)[C@@H]5CC[C@]43C)[C@H]2C1`, the growth is 76.5% [100 µM].

Consider `Cn1cc(-c2noc(-c3cn(C)c4ncc(Br)cc34)n2)c2cc(Cl)ccc21`, for which the growth was 96.6%.

`CCc1cccc(Cl)c1`: the growth is 98.8%.

For the molecule `c1cc2ccc3cc2cc1CNCCN1CCNCc2ccc4ccc(cc4c2)CNCCN(CCNC3)CCNCc2ccc3ccc(cc3c2)CNCC1`, the growth was 2.2% (active).

Regarding `COc1ccc(-c2cc(-c3ccccc3)nc(NCCNc3ccnc4cc(Cl)ccc34)n2)cc1`, the growth was -75.5% (active).

`O=C(N/N=C\c1cc(Cl)ccc1O)N/N=C/c1cc(Cl)ccc1O`: the growth was 26.2%.

Take `O=C1Nc2ccccc2/C1=C/C(=O)c1ccc(N2CCCCC2)cc1`: the growth was 95.1%.

Turning to `O=c1c2c3c(sc2n2cnnc2n1Cc1ccccc1)CCCC3`, the growth was 91.7%.

On to `Cn1c(=O)c(C#N)c(-c2ccco2)n2c(S(=O)(=O)Cc3ccccc3)nnc12`, for which the growth was 92.8%.

For `CCCCCn1sc(=O)n(Cc2ccc(CNC(=O)OCc3ccc4cccc(O)c4n3)cc2)c1=O`, the growth is 20.6%.

Regarding `O=C(N/N=C/c1ccc([N+](=O)[O-])cc1)c1ccc(Br)o1`, the growth is 92.7%.

Take `C=C(C)[C@@H]1CC[C@]2(COCCC#N)CC[C@]3(C)[C@H](CC[C@@H]4[C@@](C)(CCCNCCC#N)[C@H](C(=C)C)CC[C@]43C)[C@@H]12`: the growth was 50.4% [100 µM].

With `C=C(C)[C@@H]1CC[C@]2(C(=O)OC)CC[C@]3(C)[C@H](CC[C@@H]4[C@@]5(C)CC/C(=N\OCCC(=NCCC#N)NOCCC#N)C(C)(C)[C@@H]5CC[C@]43C)[C@@H]12`, the growth is 15.8% [100 µM].
